The whole screen tested about 5,500 compounds, of which about 2,000 (36%) were called active. Not shown: some 18% with an inconclusive outcome. No stated cut-off is given here; in the data, active means normalized growth mostly below about 0.91 (no sharp cut-off); inconclusive means no clear call, values can overlap the other calls; inactive means mostly above about 0.92. The list shows a part of the results.
Assay: chemical genetic growth profiling, strain panel (AID 1159580);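 further: tested at 20 µM; growth read once vehicle control cultures reached saturation at 30 °C; 1 = growth at the plate median or of vehicle wells; lower values mean less growth of the strain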
Details: growth OD
[1] = S. cerevisiae deletion strains, locus YAL013W, strain DEP1, hits give low values
[2] = S. cerevisiae deletion strains, locus YBR229C, strain ROT2, hits give low values
[3] = S. cerevisiae deletion strains, locus YDL101C, strain DUN1, hits give low values
[4] = S. cerevisiae deletion strains, locus YDR150W, strain NUM1, hits give low values
[5] = S. cerevisiae deletion strains, locus YEL061C, strain CIN8, hits give low values
[6] = S. cerevisiae deletion strains, locus YGR078C, strain PAC10, hits give low values
[7] = S. cerevisiae deletion strains, locus YHR030C, strain SLT2, hits give low values
[8] = S. cerevisiae deletion strains, locus YJR043C, strain POL32, hits give low values
[9] = S. cerevisiae deletion strains, locus YJR075W, strain HOC1, hits give low values
[10] = S. cerevisiae deletion strains, locus YLR039C, strain RIC1, hits give low values
[11] = S. cerevisiae deletion strains, locus YLR262C, strain YPT6, hits give low values
[12] = S. cerevisiae deletion strains, locus YMR263W, strain SAP30, hits give low values
[13] = S. cerevisiae deletion strains, locus YNL153C, strain GIM3, hits give low values
[14] = S. cerevisiae deletion strains, locus YNL322C, strain KRE1, hits give low values
[15] = S. cerevisiae deletion strains, locus YPL055C, strain LGE1, hits give low values
[16] = S. cerevisiae deletion strains, locus YPL241C, strain CIN2, hits give low values

Measured: normalized growth

CC12CCC3C(CCC4=CC(=O)CCC43CO)C1CCC2OC(=O)c1ccccc1 (configuration not stated)
inactive: [1] 0.994 | [2] 1.01 | S. cerevisiae deletion strains, locus YCL061C, strain MRC1, hits give low values 0.999 | [3] 1.01 | [4] 0.993 | [5] 1 | [6] 1.01 | [7] 0.946 | S. cerevisiae deletion strains, locus YHR087W, strain rtc3, hits give low values 1.01 | S. cerevisiae deletion strains, locus YJL187C, strain SWE1, hits give low values 1.02 | [8] 0.996 | [9] 1.02 | [10] 0.978 | S. cerevisiae deletion strains, locus YLR058C, strain SHM2 (second series), hits give low values 1 | S. cerevisiae deletion strains, locus YLR085C, strain ARP6, hits give low values 1 | [11] 0.956 | S. cerevisiae deletion strains, locus YML094W, strain GIM5, hits give low values 1 | S. cerevisiae deletion strains, locus YMR219W, strain ESC1, hits give low values 1.01 | [12] 0.991 | [13] 1.01 | S. cerevisiae deletion strains, locus YNL298W, strain CLA4 (second series), hits give low values 1.05 | [14] 1.02 | S. cerevisiae deletion strains, locus YNR030W, strain Alg12, hits give low values 0.986 | [15] 1.02 | [16] 1.02 | S. cerevisiae deletion strains, locus YPR135W, strain CTF4, hits give low values 0.923

CC(=O)C1CCC2C3CC(=O)C4=CC(=O)CCC4(C)C3CCC12C (configuration not stated)
inactive: [1] 0.971 | S. cerevisiae deletion strains, locus YBR021W, strain FUR4, hits give low values 0.995 | [2] 0.955 | S. cerevisiae deletion strains, locus YCL029C, strain bik1, hits give low values 0.972 | S. cerevisiae deletion strains, locus YDL035C, strain GPR1, hits give low values 0.971 | S. cerevisiae deletion strains, locus YDL074C, strain BRE1, hits give low values 0.875 | [3] 0.935 | S. cerevisiae deletion strains, locus YDL134C, strain PPH21, hits give low values 0.976 | S. cerevisiae deletion strains, locus YDL185W, strain tfp1, hits give low values 0.946 | S. cerevisiae deletion strains, locus YDL192W, strain arf1, hits give low values 0.982 | S. cerevisiae deletion strains, locus YDR101C, strain arx1, hits give low values 0.99 | [4] 0.95 | S. cerevisiae deletion strains, locus YDR162C, strain NBP2, hits give low values 0.866 | S. cerevisiae deletion strains, locus YDR318W, strain mcm21, hits give low values 0.996 | S. cerevisiae deletion strains, locus YDR388W, hits give low values 0.983 | S. cerevisiae deletion strains, locus YDR502C, strain sam2, hits give low values 0.95 | [5] 0.981 | S. cerevisiae deletion strains, locus YER110C, hits give low values 0.971 | S. cerevisiae deletion strains, locus YER155C, strain BEM2, hits give low values 1 | S. cerevisiae deletion strains, locus YER167W, strain BCK2, hits give low values 0.995 | S. cerevisiae deletion strains, locus YGL078C, strain dbp3, hits give low values 0.979 | S. cerevisiae deletion strains, locus YGL086W, strain mad1, hits give low values 1.01 | S. cerevisiae deletion strains, locus YGL248W, strain PDE1, hits give low values 0.967 | [6] 0.928 | S. cerevisiae deletion strains, locus YGR135W, strain pre9, hits give low values 0.926 | S. cerevisiae deletion strains, locus YGR229C, strain SMI1, hits give low values 1.03 | S. cerevisiae deletion strains, locus YGR252W, strain gcn5, hits give low values 1.02 | [7] 0.995 | S. cerevisiae deletion strains, locus YHR079C, strain IRE1 (second series), hits give low values 0.984 | S. cerevisiae deletion strains, locus YHR094C, strain hxt1, hits give low values 0.982 | S. cerevisiae deletion strains, locus YHR129C, strain ARP1, hits give low values 0.985 | S. cerevisiae deletion strains, locus YHR200W, strain rpn10, hits give low values 0.982 | S. cerevisiae deletion strains, locus YIL066C, strain RNR3, hits give low values 0.948 | S. cerevisiae deletion strains, locus YIL073C, strain SPO22, hits give low values 0.99 | S. cerevisiae deletion strains, locus YIL125W, strain kgd1, hits give low values 0.983 | S. cerevisiae deletion strains, locus YIR030C, strain dcg1, hits give low values 0.982 | S. cerevisiae deletion strains, locus YJL095W, strain BCK1, hits give low values 0.965 | S. cerevisiae deletion strains, locus YJL134W, strain LCB3, hits give low values 0.975 | S. cerevisiae deletion strains, locus YJL168C, strain set2, hits give low values 0.978 | S. cerevisiae deletion strains, locus YJL187C, strain SWE1 (second series), hits give low values 0.931 | [8] 1.01 | [9] 0.953 | S. cerevisiae deletion strains, locus YKL009W, strain mrt4, hits give low values 0.968 | S. cerevisiae deletion strains, locus YKL068W, hits give low values 0.982 | S. cerevisiae deletion strains, locus YKL085W, strain MDH1 (second series), hits give low values 0.943 | S. cerevisiae deletion strains, locus YKL085W, strain MDH1, hits give low values 0.943 | S. cerevisiae deletion strains, locus YKL190W, strain CNB1, hits give low values 0.964 | S. cerevisiae deletion strains, locus YKR001C, strain vps1, hits give low values 0.971 | [10] 0.735 | S. cerevisiae deletion strains, locus YLR058C, strain SHM2, hits give low values 0.971 | S. cerevisiae deletion strains, locus YLR102C, strain apc9, hits give low values 0.971 | [11] 0.749 | S. cerevisiae deletion strains, locus YLR268W, strain sec22, hits give low values 0.928 | S. cerevisiae deletion strains, locus YLR330W, strain CHS5, hits give low values 0.989 | S. cerevisiae deletion strains, locus YLR342W, strain FKS1 (second series), hits give low values 1.01 | S. cerevisiae deletion strains, locus YLR371W, strain rom2, hits give low values 0.986 | S. cerevisiae deletion strains, locus YLR418C, strain cdc73, hits give low values 0.862 | S. cerevisiae deletion strains, locus YML016C, strain PPZ1, hits give low values 0.979 | S. cerevisiae deletion strains, locus YML032C, strain rad52, hits give low values 1.01 | S. cerevisiae deletion strains, locus YML124C, strain tub3, hits give low values 0.998 | S. cerevisiae deletion strains, locus YMR078C, strain ctf18, hits give low values 0.968 | S. cerevisiae deletion strains, locus YMR223W, strain ubp8, hits give low values 1 | [12] 0.936 | S. cerevisiae deletion strains, locus YMR307W, strain GAS1, hits give low values 1.01 | S. cerevisiae deletion strains, locus YNL067W, strain RPL9B, hits give low values 0.936 | S. cerevisiae deletion strains, locus YNL128W, strain TEP1, hits give low values 0.924 | [13] 0.922 | S. cerevisiae deletion strains, locus YNL233W, strain BNI4, hits give low values 0.972 | S. cerevisiae deletion strains, locus YNL250W, strain rad50, hits give low values 0.948 | S. cerevisiae deletion strains, locus YNL271C, strain bni1, hits give low values 0.983 | S. cerevisiae deletion strains, locus YNL298W, strain CLA4, hits give low values 0.968 | S. cerevisiae deletion strains, locus YNL307C, strain MCK1, hits give low values 0.971 | [14] 0.977 | S. cerevisiae deletion strains, locus YNR052C, strain pop2, hits give low values 0.989 | S. cerevisiae deletion strains, locus YOL006C, strain TOP1, hits give low values 0.846 | S. cerevisiae deletion strains, locus YOL012C, strain htz1 0.923 | S. cerevisiae deletion strains, locus YOL147C, strain pex11, hits give low values 0.99 | S. cerevisiae deletion strains, locus YOR061W, strain CKA2, hits give low values 0.942 | S. cerevisiae deletion strains, locus YOR069W, strain VPS5, hits give low values 0.975 | S. cerevisiae deletion strains, locus YOR136W, strain idh2, hits give low values 0.984 | S. cerevisiae deletion strains, locus YOR144C, strain elg1, hits give low values 0.988 | S. cerevisiae deletion strains, locus YOR184W, strain ser1, hits give low values 0.959 | S. cerevisiae deletion strains, locus YOR316C, strain cot1, hits give low values 0.968 | [15] 0.852 | [16] 0.974 | S. cerevisiae deletion strains, locus YPR119W, strain clb2, hits give low values 0.99 | S. cerevisiae deletion strains, locus YPR141C, strain kar3, hits give low values 0.957 | S. cerevisiae deletion strains, locus YPR163C, strain tif3, hits give low values 0.967 | S. cerevisiae deletion strains, locus YPR167C, strain met16, hits give low values 0.979 | S. cerevisiae deletion strains, strain wtn01, hits give low values 0.951 | S. cerevisiae strains, strain wild type, hits give low values 0.972

Source: PubChem BioAssay AID1159580 (chemical genetic matrix, 2015)
